Data reported in PubChem BioAssay (Tox21).
Several values for one entry are separate records, joined by “and”; a condition that tells them apart may be missing. Equal entries are not always repeated. Inconclusive results are not listed. Some compounds were tested as several samples or in several runs, with calls that do not always agree. Activity calls are given as the source filed them. Unless noted, calls follow the shape of the dose curve; as a rule, active = well fitted curve in the direction sought with a large enough effect in the repeat runs; inconclusive = weak or mixed curves; inactive = no such curve, though single readings can be large; an effect the other way counts as inactive or inconclusive.

Key:
[1] = qHTS assay to identify small molecule agonists of the NFkB signaling pathway (AID 1159509; active = well fitted curve in the direction sought with a large enough effect in the signal ratio in the repeat runs, not every such curve was filed as active; the % refers to the signal ratio)
Summary of the method: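 Agonist activity was read as beta-lactamase-driven FRET change (460 and 530 nm emission, 405 nm excitation) following 1.5 hr substrate loading at room temperature. Beforehand, ME-180 NFkB-bla reporter cells were treated with compounds for 5 hr at 37 C.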

[2] = qHTS assay to identify small molecule agonists of the NFkB signaling pathway - cell viability counter screen (AID 1159515; calls by dose curve; also: nearly all actives have a fitted effect of over 55% in size)
Summary of the method: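 Cells are seeded (2,000 NFkB-bla ME-180 per well), rested overnight, and dosed with DMSO-dissolved compounds for 5 hr at 37 C. Viability is then read by CellTiter-Glo luminescence after 30 min at room temperature.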

[3] = qHTS assay to identify small molecule agonists of the endoplasmic reticulum stress response signaling pathway (AID 1159516; active = well fitted activation curve with a large enough effect in the signal ratio in the repeat runs, not every such curve was filed as active; the % refers to the signal ratio)
Summary of the method: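 Cells are seeded at 1,500 per well and incubated overnight. Compounds in DMSO are added for 5 hr at 37 C, then beta-lactamase FRET substrate for 2 hr at room temperature, and fluorescence at 460 and 530 nm is measured.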

[4] = qHTS assay to identify small molecule agonists of the endoplasmic reticulum stress response signaling pathway - cell viability counter screen (AID 1159517; calls by dose curve;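 also: HeLa cells carrying an ER stress response element beta-lactamase reporter; nearly all actives have a fitted effect of over 50% in size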)
Summary of the method: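 Cpd-treated ESRE-bla HeLa (5 hr, 37 C) → LiveBLAzer 2 hr RT → CellTiter-Glo 30 min RT → luminescence.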

[5] = target: Nuclear receptor ROR-gamma (Homo sapiens) (UniProt P51449); experiment: qHTS assay to identify small molecule antagonists of the retinoid-related orphan receptor gamma (ROR-gamma) signaling pathway (AID 1159521; also: nearly all actives have a fitted effect of over 50% in size; also: potency is read from the fitted curve at half-maximal effect)
Summary of the method: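 Inducible-expression reporter assay: doxycycline (1 uM final) switched on RORγ in CHO cells bearing a ROR response element-luciferase construct, with test compounds present from 2 h beforehand. Decreased luminescence after 16 h defined antagonist activity.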

[6] = qHTS assay to identify small molecule agonists of the AP-1 signaling pathway - cell viability counter screen (AID 1159525; calls by dose curve; also: nearly all actives have a fitted effect of over 55% in size)
Summary of the method: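 Each titration point was normalised to DMSO and tetra n-octyl ammonium bromide controls. The read was Cell Titer Glo luminescence after 30 min at RT, following 5 h compound exposure of ME-180 AP-1-bla cells at 37 °C.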

[7] = qHTS assay to identify small molecule agonists of the AP-1 signaling pathway (AID 1159526; calls by dose curve)
[8] = target: Retinoic acid receptor RXR-alpha (Homo sapiens) (UniProt P19793); experiment: qHTS assay to identify small molecule agonists of the RXR signaling pathway (AID 1159527; calls by dose curve; also: nearly all actives have a fitted effect of over 35% in size)
Sequence of Retinoic acid receptor RXR-alpha (Homo sapiens) (P19793 whole entry, looked up): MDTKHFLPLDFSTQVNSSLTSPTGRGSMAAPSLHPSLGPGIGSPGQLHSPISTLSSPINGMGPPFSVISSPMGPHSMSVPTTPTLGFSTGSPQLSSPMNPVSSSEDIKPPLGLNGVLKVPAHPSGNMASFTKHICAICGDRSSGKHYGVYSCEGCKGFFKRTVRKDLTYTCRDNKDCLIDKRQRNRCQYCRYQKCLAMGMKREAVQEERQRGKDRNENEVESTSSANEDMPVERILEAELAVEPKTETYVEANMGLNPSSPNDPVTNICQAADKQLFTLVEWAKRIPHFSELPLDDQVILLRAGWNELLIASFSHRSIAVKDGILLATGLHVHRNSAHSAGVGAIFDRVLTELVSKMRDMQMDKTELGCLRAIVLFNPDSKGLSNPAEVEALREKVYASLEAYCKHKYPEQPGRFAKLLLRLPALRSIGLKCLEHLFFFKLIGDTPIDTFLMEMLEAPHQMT
Summary of the method: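 Compounds in DMSO were added to RXR-alpha-UAS-bla HEK 293T cells kept in 2% charcoal-stripped serum, and incubated 16 hr at 37 C with 5% CO2. Reporter signal came from a 2 hr B/G FRET substrate step.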

[9] = qHTS assay to identify small molecule agonists of the RXR signaling pathway - cell viability counter screen (AID 1159529);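 also: HEK 293T cells carrying an RXR-alpha UAS beta-lactamase reporter; nearly all actives have a fitted effect of over 50% in size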
Summary of the method: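 Counter screen: CellTiter-Glo luminescence. Cells: RXR-alpha-UAS-bla HEK 293T. Medium: 2% charcoal-stripped FBS. Treatment: 16 h, 37 C. Reagent incubation: 30 min, RT.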

[10] = qHTS assay to identify small molecule antagonists of the retinoid acid receptor (RAR) signaling pathway - cell viability counter screen (AID 1159551); also: nearly all actives have a fitted effect of over 35% in size
Summary of the method: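 Cells (C3RL4) are plated, incubated overnight, dosed with compound in DMSO, then given retinol at 1 uM final. After 6 h at 37 C, CellTiter-Glo is added and luminescence read following 30 min at room temperature.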

[11] = target: Luciferin 4-monooxygenase (Photinus pyralis) (UniProt P08659); experiment: qHTS assay to identify small molecule inhibitors of firefly luciferase (AID 1224835); also: nearly all actives have a fitted effect of over 25% in size; also: potency is read from the fitted curve at half-maximal effect
Sequence of Luciferin 4-monooxygenase (Photinus pyralis) (P08659 whole entry, looked up): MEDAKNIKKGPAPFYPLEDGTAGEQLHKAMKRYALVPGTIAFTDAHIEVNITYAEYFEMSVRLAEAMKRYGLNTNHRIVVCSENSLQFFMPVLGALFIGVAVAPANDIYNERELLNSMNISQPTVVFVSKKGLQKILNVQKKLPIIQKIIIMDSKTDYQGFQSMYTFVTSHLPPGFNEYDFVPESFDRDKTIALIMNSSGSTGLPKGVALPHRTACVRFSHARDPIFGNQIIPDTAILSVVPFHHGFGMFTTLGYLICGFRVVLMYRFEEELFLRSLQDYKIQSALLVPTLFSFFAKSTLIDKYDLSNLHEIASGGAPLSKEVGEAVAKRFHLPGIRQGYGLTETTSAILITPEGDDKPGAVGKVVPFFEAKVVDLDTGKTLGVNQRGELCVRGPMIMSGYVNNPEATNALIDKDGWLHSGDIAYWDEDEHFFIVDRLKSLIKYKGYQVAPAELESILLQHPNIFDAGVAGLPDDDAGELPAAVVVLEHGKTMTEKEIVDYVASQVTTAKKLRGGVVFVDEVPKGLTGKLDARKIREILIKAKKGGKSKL
Summary of the method: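 Quantitative HTS format; KM concentrations of both substrates. Purified P. pyralis FLuc activity quantified from luminescence images.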

[12] = qHTS assay to identify small molecule agonists of the constitutive androstane receptor (CAR) signaling pathway - cell viability counter screen (AID 1224836); also: nearly all actives have a fitted effect of over 45% in size
Summary of the method: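 Double-stable HepG2 hepatoma cells (hCAR plus CYP2B6-2.2kb) are treated for 23 h at 37 C with test compounds in 15-point concentration series. PK11195 at 0.75 uM final is co-added. Cell viability is quantified by CellTiter-Fluor.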

[13] = qHTS assay to identify small molecule antagonists of the constitutive androstane receptor (CAR) signaling pathway - cell viability counter screen (AID 1224837); also: nearly all actives have a fitted effect of over 45% in size
Summary of the method: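 Viability was measured with CellTiter-Fluor in a HepG2 line carrying stably transfected hCAR and a CYP2B6-2.2kb construct. Cells were exposed for 23 hr at 37 C to 15 compound concentrations with 50 nM CITCO as agonist.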

[14] = qHTS assay to identify small molecule antagonists of the retinoic acid receptor (RAR) signaling pathway (AID 1159552; also: nearly all actives have a fitted effect of over 50% in size)
Summary of the method: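 Antagonism of retinol-induced RARE reporter activity was measured in C3RL4 cells. Exposure to compounds and 1 uM final retinol lasted 6 hr at 37 C, with luminescence as endpoint.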

[15] = qHTS assay to identify small molecule agonists of the retinoic acid receptor (RAR) signaling pathway (AID 1159553); details: C3RL4 RARE luciferase reporter, agonist, 6 h; activation: at 73.3 µM (top of the series) unless noted
Summary of the method: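 Seed C3RL4 reporter cells at 1,000 per well and incubate overnight at 37 C. Add compounds in DMSO, incubate 6 hr. Add luciferase reagent, wait 30 min at room temperature, read luminescence.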

[16] = qHTS assay to identify small molecule antagonists of the estrogen related receptor (ERR) signaling pathway from Tox21 library - cell viability counter screen (AID 1224834); also: nearly all actives have a fitted effect of over 30% in size; also: potency is read from the fitted curve at half-maximal effect
Summary of the method: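 ERR cells, 2,000/well; 6 h settle at 37 C/5% CO2; pin-tool compound transfer in DMSO; 17.5 h at 37 C; CellTiter-Fluor, 30 min; fluorescence intensity.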

[17] = target: Nuclear receptor subfamily 1 group I member 3 (Homo sapiens) (UniProt Q14994); experiment: qHTS assay to identify small molecule antagonists of the constitutive androstane receptor (CAR) signaling pathway (AID 1224838);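 also: HepG2 cells stably expressing hCAR with CYP2B6 luciferase reporter stimulated by CITCO; nearly all actives have a fitted effect of over 40% in size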; also: potency is read from the fitted curve at half-maximal effect
Sequence of Nuclear receptor subfamily 1 group I member 3 (Homo sapiens) (Q14994 whole entry, looked up): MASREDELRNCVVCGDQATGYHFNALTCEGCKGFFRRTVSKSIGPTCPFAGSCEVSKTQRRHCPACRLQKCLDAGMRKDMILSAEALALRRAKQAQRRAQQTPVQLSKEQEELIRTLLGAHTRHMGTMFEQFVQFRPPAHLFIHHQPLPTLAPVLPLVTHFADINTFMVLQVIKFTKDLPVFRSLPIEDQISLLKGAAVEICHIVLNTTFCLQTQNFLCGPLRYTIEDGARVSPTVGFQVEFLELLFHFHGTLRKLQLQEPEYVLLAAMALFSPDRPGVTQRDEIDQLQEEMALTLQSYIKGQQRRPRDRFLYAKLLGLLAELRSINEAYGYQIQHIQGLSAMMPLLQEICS
Summary of the method: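 Antagonist mode used CITCO at a final 50 nM to activate CAR in human hepatoma HepG2 cells carrying stable hCAR and a 2.2 kb CYP2B6 promoter-luciferase construct. Compounds were tested at 15 concentrations over 24 h, with luminescence as the end point.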

[18] = qHTS assay to identify small molecule antagonists of the retinoid-related orphan receptor gamma (ROR-gamma) signaling pathway - cell viability counter screen (AID 1159520); also: nearly all actives have a fitted effect of over 50% in size
Summary of the method: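 Tet-on ROR gamma CHO cells (1,000/well) were plated 4 hr, given compounds in DMSO for 2 hr at 37 C, then induced with 1 uM final doxycycline for 16 hr. Viability was read as ATP by CellTiter-Glo luminescence after 30 min.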

Measured: Potency

CC1OC(C)OC(C)O1 (centres undefined)
inactive: [1] | [2] | [3] | [4] | [5] | [6] | [7] | [8] | [9] | [10] | [11] | [12] | [13]

COP(N)(=O)SC (centres undefined)
inactive: [1] | [2] | [3] | [4] | [5] | [6] | [7] | [8] | [9] | [10] | [14] | [15] | [16] | [11] | [12] | [13] | [17]

ClCc1cccnc1
inactive: [1] | [2] | [3] | [4] | [5] | [6] | [7] | [8] | [9] | [10] | [11] | [12] | [13] | [17]

[N-]=[N+]=[N-]
inactive: [1] | [3] | [4] | [18] | [5] | [6] | [7] | [8] | [9] | [10] | [16] | [11] | [12] | [13] | [17]

Cc1ccc([N+](=O)[O-])cc1C
inactive: [1] | [3] | [4] | [5] | [6] | [7] | [9] | [10] | [14] | [15] | [16] | [11] | [12] | [13] | [17]

c1ccc2c(c1)Oc1ccccc1O2
inactive: [1] | [3] | [4] | [18] | [5] | [6] | [7] | [8] | [9] | [10] | [14] | [15] | [16] | [12] | [13] | [17]

CCC[CH2][Sn]([Cl])([Cl])[Cl]
inactive: [1] | [3] | [4] | [5] | [6] | [7] | [8] | [9] | [10] | [16] | [11] | [12] | [13] | [17]

C=CC(N)=O
inactive: [1] | [3] | [4] | [18] | [5] | [6] | [7] | [8] | [9] | [10] | [14] | [15] | [11] | [12] | [13]

CCOP(=S)(OCC)SCCSCC
inactive: [1] | [3] | [4] | [18] | [5] | [6] | [7] | [8] | [9] | [10] | [14] | [15] | [11] | [12] | [13] | [17]

Cc1cccc([N+](=O)[O-])c1
inactive: [1] | [3] | [4] | [18] | [6] | [7] | [9] | [10] | [15] | [16] | [11] | [12] | [13]

CCNc1nc(NC(C)C)nc(SC)n1
inactive: [1] | [3] | [4] | [18] | [5] | [6] | [7] | [8] | [9] | [10] | [16] | [11] | [12] | [13] | [17]

O=S(=O)(c1ccc(O)cc1)c1ccc(O)cc1
inactive: [1] | [3] | [4] | [6] | [7] | [8] | [9] | [10] | [14] | [15] | [16] | [11] | [12] | [13] | [17]

O=NN1CCCC1
10.1 µM (active) and inactive: [5]
inactive: [1] | [3] | [4] | [18] | [6] | [7] | [8] | [9] | [10] | [14] | [15]
45.3 µM (active) and inactive: [16]
83.4 µM (active) and inactive: [11]
28.6 µM (active) and inactive: [17]

Nc1ccc(Oc2ccc(N)cc2)cc1
inactive and 63.3 µM (active): [11]
inactive: [1] | [3] | [4] | [5] | [6] | [7] | [8] | [9] | [10] | [14] | [16] | [12] | [13] | [17]

CCOC(=O)c1ccccc1C(=O)OCC
inactive: [1] | [3] | [4] | [18] | [5] | [6] | [7] | [9] | [10] | [14] | [15] | [11] | [12] | [13] | [17]

COCCl
inactive: [1] | [3] | [4] | [5] | [6] | [7] | [8] | [9] | [10] | [14] | [15] | [16] | [11] | [12] | [13] | [17]

Cc1ccccc1O
inactive: [1] | [3] | [4] | [5] | [6] | [7] | [8] | [9] | [10] | [14] | [15] | [16] | [11] | [12] | [13] | [17]

Cc1ccc(N)cc1N
inactive: [1] | [3] | [4] | [5] | [6] | [7] | [9] | [10] | [12] | [13] | [17]

CN(C)[C@@H]1C(=O)C(C(N)=O)=C(O)[C@@]2(O)C(=O)C3=C(O)c4c(O)cccc4[C@@](C)(O)[C@H]3C[C@@H]12
inactive: [1] | [3] | [4] | [18] | [6] | [7] | [8] | [9] | [10] | [16] | [12] | [13] | [17]

CN(C)N=O
inactive: [1] | [3] | [4] | [5] | [6] | [7] | [8] | [9] | [10] | [14] | [15] | [11] | [12] | [13] | [17]
